Measured values: article PMC8384837, “Expanding the binding specificity for RNA recognition by a PUF domain”

biological target: PUM1 PUF domain R5-RFK (Homo sapiens, UniProt Q14671 828-1176, C1007R;R1008F;Q1011K); test: yeast three-hybrid, YBZ-1, SC-Leu-His + 0.5 mM 3-AT, 4 days; conditions: tags: N-Gal4 AD-HA kept; label: inside an RPR1-promoter hybrid RNA with tandem MS2 sites; ssRNA
In short: (§1)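 The interaction score is the log change in variant frequency from input to selection. Scores were computed in log2 with a pseudocount of 1 for absent variants, using Illumina sequencing of PCR-amplified repeat regions. The input came from four days on SC-Leu and the selection from four days on SC-Leu-His + 0.5 mM 3-AT. The cells were strain YBZ-1 (LexA–MS2 coat fusion, HIS3 reporter) co-expressing Pumilio-1 PUF domain libraries and matching RNA elements from a centromeric plasmid.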

| Sequence | binding signal |
| --- | --- |
| GGCUAGAACUAGUGGAUCCCCCGGCGCCCGGCGGCUCGAGCCCGGGUAAGUGUAAAUAGUCUGCAUGCCGCCGGGCGCCAUGCCUGCAGGUCGACUCUAGAAAACAUG | 4.34 log2 enrichment (interaction score) |
| GGCUAGAACUAGUGGAUCCCCCGGCGCCCGGCGGCUCGAGCCCGGGUAAGUGUUAAUAGUCUGCAUGCCGCCGGGCGCCAUGCCUGCAGGUCGACUCUAGAAAACAUG | 5.38 log2 enrichment (interaction score) |
| GGCUAGAACUAGUGGAUCCCCCGGCGCCCGGCGGCUCGAGCCCGGGUAAGUGUCAAUAGUCUGCAUGCCGCCGGGCGCCAUGCCUGCAGGUCGACUCUAGAAAACAUG | 5.3 log2 enrichment (interaction score) |

biological target: PUM1 PUF domain R1-YLR (Homo sapiens, UniProt Q14671 828-1176, S863Y;R864L;Q867R); test: as above; conditions: tags: N-Gal4 AD-HA kept; label: inside an RPR1-promoter hybrid RNA with tandem MS2 sites; ssRNA
In short: as §1

| Sequence | binding signal |
| --- | --- |
| GGCUAGAACUAGUGGAUCCCCCGGCGCCCGGCGGCUCGAGCCCGGGUAAGUGUAAAUGGUCUGCAUGCCGCCGGGCGCCAUGCCUGCAGGUCGACUCUAGAAAACAUG | 2.04 log2 enrichment (interaction score) |
| GGCUAGAACUAGUGGAUCCCCCGGCGCCCGGCGGCUCGAGCCCGGGUAAGUGUAAAUCGUCUGCAUGCCGCCGGGCGCCAUGCCUGCAGGUCGACUCUAGAAAACAUG | 3.95 log2 enrichment (interaction score) |
| GGCUAGAACUAGUGGAUCCCCCGGCGCCCGGCGGCUCGAGCCCGGGUAAGUGUAAAUUGUCUGCAUGCCGCCGGGCGCCAUGCCUGCAGGUCGACUCUAGAAAACAUG | 5.29 log2 enrichment (interaction score) |
